Test systems include MDA-MB-435 melanoma; SW-620 colon; MCF7 breast; HCT-116 colon; HCC-2998 colon; KM12 colon.
Common to all, as to assay: NCI-60 one-dose screen, 48 h (100 = growth as untreated, 0 = no growth, -100 = all killed)
What all share (settings): 10 µM unless noted

About 83,000 compounds went through this panel and 20% of them were active in at least one assay; those are over-represented in the sample as a whole.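 Single-concentration screen, 48 h exposure, 96-well plates. Endpoint: percent growth. Below 10 = active.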 A number with no mark means an inactive call. The source made the active and inactive calls.

Regarding `Nc1c(C(=O)Nc2ccccn2)sc2nc3c(cc12)CCCCCC3`, the growth in the test with MDA-MB-435 melanoma is -57.5% (active); in the test on SW-620 colon it was 19%; with MCF7 breast it was 15.6%; in the test with HCT-116 colon, 7.24% (active); with HCC-2998 colon, 48.9%; in the test with KM12 colon, 14.4%.

Regarding `C=C1C(=O)O[C@H]2[C@H]1CC/C(COC(=O)c1cccnc1)=C\CC[C@@]1(C)O[C@@H]21`, the growth was 49.7% in the test with MDA-MB-435 melanoma; 17.7% in the test with SW-620 colon; 21.4% in the test on MCF7 breast; 15.9% in the test with HCT-116 colon; 108% in the test on HCC-2998 colon; 109% in the test with KM12 colon.

Take `O=CN1N=C(c2ccc(F)cc2)CC1c1cccc(Nc2ccnc3cc(C(F)(F)F)ccc23)c1` (configuration not stated): the growth in the test with MDA-MB-435 melanoma was 58.2%; in the test with SW-620 colon, 79.1%; in the test with MCF7 breast, 25.3%; in the test on HCT-116 colon it was 41.8%; with HCC-2998 colon it was 76.3%; in the test with KM12 colon, 55.9%.

For the compound `CNC(=O)c1cc(Oc2ccc3c(c2)sc2nc(-c4ccc(NC(C)=O)cc4)cn23)ccn1`, the growth with SW-620 colon is 57.2%; in the test with MCF7 breast, 55%; in the test with HCT-116 colon it was 48.9%; with HCC-2998 colon, 78.1%; in the test on KM12 colon it was 43.3%.

Consider `COc1ccc(C(=O)c2cc(OC)c(OC)c(OC)c2)cc1OC(=O)CCl`, for which the growth was -13.2% (active) with MDA-MB-435 melanoma; 29.9% with SW-620 colon; 15.9% in the test with MCF7 breast; 10.7% in the test with HCT-116 colon; 26.3% with HCC-2998 colon; 7.22% (active) in the test with KM12 colon.

In the case of `NC(=O)c1ccc2nc3c(n2c1)C(=O)C(=O)c1ccccc1-3`, the growth in the test with MDA-MB-435 melanoma is -91.4% (active); in the test on SW-620 colon, -50.4% (active); in the test with MCF7 breast, -55.5% (active); in the test with HCT-116 colon, -79.4% (active); in the test on HCC-2998 colon, -84.5% (active); in the test with KM12 colon, -50.1% (active).

For `CN(C)[C@@H]1C(=O)C(C(N)=O)=C(O)[C@@]2(O)C(=O)C3=C(O)c4c(O)cc(CN5CCc6ccccc6C5)c(Cl)c4C[C@H]3C[C@@H]12`, the growth in the test with MDA-MB-435 melanoma was -75.7% (active); with SW-620 colon, -72.4% (active); in the test with MCF7 breast it was -68.8% (active); in the test with HCT-116 colon, -90.5% (active); with HCC-2998 colon, -67.1% (active); in the test with KM12 colon it was -82.9% (active).

For the compound `CC1=C/C(=N\N=C2/C=C(C)CC(C)(C)C2)CC(C)(C)C1`, the growth is 106% in the test on SW-620 colon; 102% in the test on MCF7 breast; 98.1% in the test with HCT-116 colon; 94.5% in the test on HCC-2998 colon; 107% in the test with KM12 colon.

Take `COc1cc(-c2csc(NC(=O)Nc3ccc(C(F)(F)F)cc3)n2)cc(OC)c1OC`: the growth is -26.9% (active) in the test with MDA-MB-435 melanoma; 14.8% with SW-620 colon; 0.456% (active) with MCF7 breast; 5.03% (active) in the test with HCT-116 colon; 19.3% in the test on HCC-2998 colon; 7.27% (active) in the test on KM12 colon.

The values are drawn from PubChem BioAssay (NCI).
